# Laboratory results: PubChem BioAssay (EPA / NIEHS)
# “And” between values parts separate entries of the source, which are not always exact repeats. Equal entries are not always repeated. A structure can be active in one record and inactive in another. The source made the active and inactive calls. The calls were made as follows: active = hit-call score of the fitted dose curve at least 0.9, where 1 is the maximum; inactive = score below 0.9.
# Read-out: CD40, CD40 (gene 958)
# Assay: BSK_IMphg_CD40: BioMAP Diversity Plus: IMphg Assay for CD40 Biomarker Activity (AID 2284288)
# Details: primary human endothelial cells with macrophages
# Description: BSK_IMphg is a cell-based, multiplexed-readout assay that uses venular endothelial cells and macrophages, a human vascular primary cell, with measurements taken at 24 hours after chemical dosing in a microplate: 96-well plate.BSK_IMphg_CD40 is an assay component measured in the BSK_IMphg assay. It measures CD40 antibody related to regulation of gene expression using ELISA technology.Data from the assay component BSK_IMphg_CD40 was analyzed at the endpoint, BSK_IMphg_CD40, in the positive analysis fitting direction relative to DMSO as the negative control and baseline of activity. Using a type of binding reporter, gain or loss-of-signal activity can be used to understand protein changes. To generalize the intended target to other relatable targets, this assay endpoint is annotated to the 'cytokine' intended target family, where the subfamily is 'inflammatory factor'.
# The levels of cell surface (or secreted, indicated by the prefix "s") biomarker endpoints were measured by ELISA. Overt cytotoxicity to cells in confluent adherent cultures (all systems other than the BT system) was assessed by measuring total protein levels using sulforhodamine B (SRB) staining in parallel cultures at the time of biomarker measurements, indicated as SRB endpoints. For proliferation assays for adherent cell types, individual cell types are cultured at sub-confluence and relative cell numbers quantified by SRB staining at time points optimized for each system (48 h: 3C and CASM3C systems; 72 h: BT and HDF3CGF systems; 96 h: SAg system). SRB was performed by staining cells with 0.1% SRB after fixation with 10% TCA and reading wells at 560 nm.Viability and proliferation of PBMC (T cells) was quantified by Alamar Blue reduction for the SAg and BT systems. For PBMC viability (referred to as PBMC Cytotoxicity within the assay endpoint names), cells were plated (75,000/well in a 96-well plate) and then chemical samples added for 1 h before addition of activators, SEB and TSST-1 (20 ng/mL final concentration each). Cells were incubated for 90 h. Then, Alamar Blue (20 uL/well) (Invitrogen, Cat DAL1100) was added for 6 h, and the plates were read with a fluorescence microplate reader at 546/580 nm (excitation/emission). For PBMC proliferation, cells were plated and activated as above but incubated for only 16 h prior to addition of Alamar Blue. Plates were read after 6 h.
SMILES,outcome,AC50
FC(F)(F)C(F)(F)C(F)(F)C(F)(F)C(F)(F)C(F)(F)CCS,inactive,–
C=CC(F)(F)C(F)(F)C(F)(F)C(F)(F)C(F)(F)C(F)(F)C(F)(F)C(F)(F)F,inactive,–
O=C(O)C(F)(F)C(F)(F)F,inactive,–
O=S(=O)(O)C(F)(F)C(F)(F)C(F)(F)C(F)(F)C(F)(F)C(F)(F)C(F)(F)F,inactive,–
C=CC(F)(F)C(F)(F)C(F)(F)C(F)(F)C(F)(F)C(F)(F)C(F)(F)C(F)(F)C=C,inactive,–
O=C(O)C(F)(F)C(F)(F)C(F)(F)C(F)(F)C(F)(F)C(F)(F)C(F)(F)C(F)(F)C(F)(F)C(F)(F)C(F)(F)C(F)(F)C(F)(F)F,inactive,–
O=P(O)(O)OCCC(F)(F)C(F)(F)C(F)(F)C(F)(F)C(F)(F)C(F)(F)F,inactive,–
O=C(O)C(F)(F)C(F)(F)C(F)(F)F,inactive,0.319 µM (active)
FC(F)(F)C(F)(F)C(F)(F)C(F)(F)C(F)(F)C(F)(F)C(F)(F)C(F)(F)CCS,inactive,–
FC(F)(I)C(F)(F)C(F)(F)C(F)(F)I,inactive,–
O=C(O)C(F)(F)C(F)(F)OC(F)(F)F,inactive,–
C=C(C)C(=O)OCC(F)(F)C(F)(F)C(F)(F)F,inactive,–
O=C(O)C(F)(F)C(F)(F)C(F)(F)C(F)(F)C(F)(F)C(F)(F)C(F)(F)C(F)(F)Cl,–,44.5 µM (active) and 46.5 µM (active)
OCC(F)(F)C(F)(F)C(F)(F)C(F)(F)C(F)(F)C(F)F,inactive,1.79 µM (active)
FC(F)(Br)C(F)(F)C(F)(F)C(F)(F)C(F)(F)C(F)(F)Br,inactive,–
O=C(CC(=O)C(F)(F)C(F)(F)F)C(F)(F)F,inactive,–
OCC(F)(F)C(F)(F)C(F)(F)C(F)(F)C(F)(F)C(F)(F)F,inactive,–
FC(F)(F)C(F)(F)C(F)(F)C(F)(F)CCI,inactive,–
O=S(=O)(OCC(F)F)C(F)(F)F,inactive,–

SMILES,outcome,AC50
FC(F)(F)C(F)(F)C(F)(F)C(F)(F)C(F)(F)C(F)(F)C(F)(F)I,inactive,–
OCC(F)(F)C(F)(F)C(F)(F)F,inactive,–
NC(=O)C(F)(F)C(F)(F)C(F)(F)C(F)(F)F,inactive,–
CC(C)(C)C(=O)CC(=O)C(F)(F)C(F)(F)C(F)(F)F,inactive,–
FC1CC(F)(F)C(F)(F)C1(F)F (stereo not given),inactive,–
O=C(O)C(F)(F)C(F)(F)C(F)F,inactive,–
FC(F)(F)C(F)(F)C(F)(F)C(F)(F)C(F)(F)C(F)(F)CC1CO1 (stereo not given),inactive,–
O=C(Cl)C(F)(F)C(F)(F)C(F)(F)C(F)(F)C(F)(F)C(F)(F)C(F)(F)C(F)(F)F,inactive,36.6 µM (active)
FC(F)(F)C(F)(F)CNCC(F)(F)C(F)(F)F,inactive,–
N=C(N)C(F)(F)C(F)(F)C(F)(F)C(F)(F)C(F)(F)C(F)(F)C(F)(F)F,inactive,–
OCCCC(F)(F)C(F)(F)C(F)(F)F,inactive,–
FC(F)(F)C(F)(F)C(F)(F)C(F)(F)C(F)(F)C(F)(F)C(F)(F)C(F)(F)F,inactive,–
O=C(O)C=C(C(F)(F)F)C(F)(F)F,inactive,–
O=C(O)C(F)(F)C(F)(F)C(F)(F)C(F)(F)C(F)(F)C(F)(F)C(F)(F)C(F)(F)C(F)(F)C(F)F,inactive,–
C=C(C)C(=O)OCC(F)(F)C(F)(F)C(F)(F)C(F)(F)C(F)(F)C(F)(F)C(F)(F)F,inactive,–
O=C(O)C(F)(F)C(F)(F)C(F)(F)C(F)(F)F,inactive,–
FC(F)(F)C(F)(F)C(F)(F)C(F)(F)C(F)(F)CCI,inactive,–
COC(=O)CCC(F)(F)C(F)(F)C(F)(F)C(F)(F)F,inactive,–
